# TROY NFkB inh: inhibitors of TROY-dependent NF-kB signaling. inhibition, % at 10 µM. actives 0.98% (n = 360,000). Q293 LMP1-TROYcd NF-kB luciferase reporter, 4 h;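 active = compounds whose plate-normalised and pattern-corrected inhibition of the luciferase reporter signal at the single screening dose is 50% or more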
# MITF act: MITF TRPM1 promoter activation in melanoma cells | SK-MEL-5 TRPM1-promoter luciferase, 24 h; % of positive control, neutral wells = 0 | activation, % at 12.5 µM | actives 0.75% (n = 300,000) | AID 588334;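 active = mean activation of at least 80% with every replicate also reaching 80%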;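 note: 0% = neutral control wells and 100% = parthenolide positive control wells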
# LGR2 antag: blocks bursicon-induced cAMP signaling via Drosophila LGR2; HEK293 LGR2, CRE-luciferase, bursicon-stimulated, 4 h; inhibition, % at 9.99 µM; actives 0.35% (n = 380,000);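 active = drop in luminescence signal, shown as inhibition above about 50% in the replicate tests, limit read from the data, passing the limit was not always enough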;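 note: agonist challenge used bursicon conditioned medium at about half maximal strength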
# TWEAK-Fn14 inh: blocks TWEAK-Fn14 interaction in a reporter cell assay. actives 2% (n = 360,000). AID 1159606. TWEAK-stimulated Fn14 reporter cells, luciferase luminescence, 8 h. inhibition, % at 10 µM; in the data active = inhibition above about 50%
# EBV LMP1 NFkB: inhibitors of Epstein-Barr LMP1-induced NF-kappaB reporter | LMP1-induced NF-kappaB luciferase reporter cells, luminescence | inhibition, % at 12.5 µM | actives 0.69% (n = 350,000); in the data active = inhibition above about 41%;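 note: 0% = neutral control wells and 100% = reference inhibitor control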
# TRPM1 prom inh: reduces MITF-dependent TRPM1 promoter luciferase signal. SK-MEL-5 TRPM1 promoter luciferase, 24 h. actives 0.83% (n = 330,000). AID 488899. inhibition, % at 12.5 µM;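 active = mean inhibition across replicates of 60% or more, whatever share of single replicates reaches that level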
# Active calls of the source: *; ? = inconclusive; · = not tested or not shown. In the library only some 3% were active in any assay of this set; here they are far more common.
SMILES,TROY NFkB inh,MITF act,LGR2 antag,TWEAK-Fn14 inh,EBV LMP1 NFkB,TRPM1 prom inh
COc1cc2c(cc1OC)CN(c1ncccc1[N+](=O)[O-])CC2,-44,93*,-80,-15,-6,-88
CCCNC(=O)Nc1ccc2c(c1)OC[C@H](C)N(CCC)C[C@@H](C)[C@@H](OC)CN(C)C2=O,·,·,1,·,·,·
CCOC(=O)N1CCN(c2ncnc3c2cnn3-c2ccc(Cl)cc2)CC1,·,·,1,·,·,·
O=C(Nc1cccc(N2C(=O)C=CC2=O)c1)c1cccs1,-7,-71,13,-12,-1,73*
CC(=O)N(C)C[C@H]1Oc2cc(C#CC(C)C)ccc2S(=O)(=O)N([C@H](C)CO)C[C@@H]1C,·,·,-10,·,·,·
COC(=O)/C=C/C(=O)Nc1cccc(C(F)(F)F)c1,-6,12,1,51*,43*,-8
COc1ccc(C(=O)Nc2cccc3cccnc23)cc1OC,-39,53,-31,0,-1,-53
O=C(CSc1nnnn1-c1ccccc1)Nc1nsc(-c2ccccc2)n1,-1,1,·,7,10,-3
COc1cc(OC)c(/C=C2\SC(=O)N(CC(=O)Nc3ccccc3F)C2=O)c(OC)c1,15,-4,3,-61,44*,7
C(=NOCCc1ccccc1)c1cccnc1,-48,87*,-54,-5,-19,-95
C[C@H](CO)N1C[C@H](C)[C@@H](CN(C)Cc2ccc(C(=O)Nc3ccccc3N)cc2)Oc2c(NC(=O)c3nc4ccccc4s3)cccc2C1=O,·,·,0,·,·,·
C[C@H](CO)N1C[C@H](C)[C@H](CN(C)C(=O)Nc2ccccc2)Oc2ncc(Br)cc2C1=O,·,·,16,·,·,·
COCC(=O)N(C)C[C@@H]1Oc2ncc(-c3ccc(C#N)cc3)cc2C(=O)N([C@H](C)CO)C[C@@H]1C,·,·,4,·,·,·
O=C(Nc1ccc2c(c1)CCC2)c1cc(S(=O)(=O)Nc2ccc(F)cc2)c(Cl)cc1Cl,37,0,·,52*,-2,0
COc1ccc2cc(C(=O)N3CCN(C)CC3)[nH]c2c1,-24,44,-87,-11,-13,-41
CCCCNCCCOc1ccc(C)cc1Br,-6,-1,-9,14,7,6
C[C@H](CO)N1C[C@H](C)[C@@H](CN(C)C(=O)Nc2cccc3ccccc23)Oc2ccc(NC(=O)Nc3ccc4c(c3)OCO4)cc2CC1=O,·,·,-8,·,·,·
Nc1ncnc(Sc2ncccn2)c1[N+](=O)[O-],31,-80,?,71*,-57,79*
C#CCN(C[C@@H]1[C@@H](OC(=O)NCc2ccco2)[C@@H](OC(=O)NCc2ccco2)Cn2c(=O)ccc(=O)n21)S(=O)(=O)c1ccc(C)cc1,18,·,?,38,23,·
c1ccc(CCNc2ncnc3ccccc23)cc1,25,23,-43,68*,-6,-25
COc1ccc(C(=O)O/N=C(\N)Cc2ccc(Cl)c(Cl)c2)cc1OC,-3,-5,·,92*,-23,8
COc1ccccc1C#Cc1ccc([C@@H]2[C@@H](CO)N3CCCCN(S(C)(=O)=O)C[C@H]23)cc1,·,·,-16,·,·,·
O=C(CCN1C(=O)C2C3C=CC(C3)C2C1=O)N1CCN(c2ccccc2Cl)CC1 (centres undefined),-1,9,·,-18,85*,-10
Cn1c(=O)[nH]c(=O)c2c1nc([N+](=O)[O-])n2Cc1ccccc1,16,-99,?,73*,95*,93*
Cc1cc(C)cc(N(CC(=O)N2CCc3ccccc32)S(=O)(=O)c2c(C)noc2C)c1,2,-4,10,-4,-3,2
SMILES,TROY NFkB inh,MITF act,LGR2 antag,TWEAK-Fn14 inh,EBV LMP1 NFkB,TRPM1 prom inh
COc1cc(-c2cc(C(=O)Nc3cccc(C(C)=O)c3)c3ccccc3n2)cc(OC)c1OC,9,5,8,60*,11,-7
Cc1ccc(OCCN2CCN(c3ncnc4sc(C)c(C)c34)CC2)cc1,39,·,·,50*,10,38
NC(=O)CSc1nc2cc3c(cc2c(=O)n1CCCC(=O)NCc1ccc2c(c1)OCO2)OCO3,18,·,·,12,45*,42
COc1ccc2c3c(n(C)c2c1)[C@@H](CO)N(C(=O)c1ccc(F)cc1)CC31CCN(CC2CCOCC2)CC1,·,·,-8,·,·,·
O/N=C/c1cn(-c2ccccc2)nc1-c1cccnc1,12,8,-9,11,-3,-13
CCOC(=O)C1CCN(C(=O)COc2cc(C)c(Br)cc2C)CC1,·,-1,·,91*,8,1
COc1ccc(C(=O)COC(=O)c2n[nH]c3ccccc23)c(OC)c1,-34,96*,-115,0,-40,-93
C[C@H](CO)N1C[C@H](C)[C@H](CN(C)C(=O)C2CC2)Oc2cc(-c3ccccc3)ccc2S1(=O)=O,·,·,-5,·,·,·
O=C(C[C@@H]1CC[C@H]2[C@@H](COC[C@@H](O)CN2C(=O)c2ccncc2)O1)NC1CCC1,·,·,13,·,·,·
Clc1ccc(Sc2oc(/C=N/n3cnnc3)cc2Br)cc1,1,0,·,12,-12,3
O=C(Nc1nc2ccsc2c(=O)s1)c1ccc(F)cc1Cl,-38,·,·,-11,-25,-60
CC1=NOC(=O)/C1=C\c1ccc(-c2cc(Cl)ccc2Cl)o1,2,-99,·,101*,14,99*
CN(C)C(=O)C[C@H]1CC[C@H]2[C@@H](COC[C@H](O)CN2Cc2ccc(C(F)(F)F)cc2)O1,·,·,19,·,·,·
Cc1cccc(NC(=S)N(CCN2CCOCC2)Cc2cc3cc4c(cc3[nH]c2=O)OCCO4)c1,73*,-1,-18,67*,-6,4
Clc1ccc(N=C2SCCS2)cc1,-42,55,-21,-13,0,-47
O=C(CCCN1C(=O)/C(=C\c2ccco2)SC1=S)Nc1ccc2ccccc2c1,17,2,-2,59*,-1,-3
CC(C)c1cn(CC[C@H]2CC[C@@H](NS(=O)(=O)Cc3ccccc3)[C@H](CO)O2)nn1,·,·,8,·,·,·
CCOC(=O)C(C)On1c(-c2ccc(Cl)cc2)nc2ccc([N+](=O)[O-])cc21 (centres undefined),24,58,·,16,-46,-57
COc1cc(/C=C/C(=O)NCCn2c(C)cc3ccccc32)cc(OC)c1OC,2,·,-19,22,-6,·
CC1=C(C(=O)OCc2ccccc2)C(c2cccc([N+](=O)[O-])c2)NC(=O)N1 (centres undefined),14,-5,-5,12,5,4
NC(=O)c1ccc2c(c1)OCCO2,·,1,·,16,1,1
O=C1C(=C2CCCCC2)SC(=S)N1Cc1ccco1,-15,-13,·,1,44*,11
